Measured values from the OligoGym collection.

Target: WFDC12
Experiment: pooled miR-30 sensor sort-seq; sequence = guide strand
Settings: shRNA
Also: reference of the scale not given here.

In order of falling sensor-assay potency score (higher = more potent):
1. TGACACATCTTCATCCTTGTTT  0.329
2. TTCACAGGAATCACACACTTGA  -0.211
3. AACAACACTTCCTTTCCCCCAG  -0.813
4. AAGAACGAGAGACACCATGAGG  -1.13
5. TTGACACATCTTCATCCTTGTT  -1.2
6. TGCAGGTAACAACACTTCCTTT  -1.24
7. TTTAACTCCTTCCACAGCCACC  -1.29
8. AACTCCTTCCACAGCCACCAGG  -1.44
9. ATGGCCTTGACACATCTTCATC  -1.78
10. TGGTCTGTGTGACACTGGGGAG  -1.92
11. TTGTCAGCTGGGCAAACCCCTG  -1.97

Target: WFDC5
Experiment: as above
Settings: shRNA

In order of falling sensor-assay potency score (higher = more potent):
1. TGACACAGGTGGTTCATGGGGC  0.531
2. TGTAGCAGCACTTCCTGGTCAA  0.234
3. TCTGAGTCCTTGTGACACAGGT  -0.214
4. TCTGTAGCAGCACTTCCTGGTC  -0.738
5. TGGCTGTCTTCCACGCACTGGT  -0.871
6. TTTTGGTGGAGGAAGCAGCATG  -0.976
7. TGTCTTCCACGCACTGGTCAGG  -1.15
8. TCAAGGGACACTGGCTGTCTTC  -1.2
9. TCTTCCTGCCAAAGACAGCAGG  -1.27
10. TTCCTGGTCAAGGGACACTGGC  -1.55
11. AGTCCTTGTGACACAGGTGGTT  -1.67
12. TTTTTGCCCGAGCAGTCTGAGT  -1.7

Target: WFDC8
Experiment: as above
Settings: shRNA

In order of rising sensor-assay potency score (higher = more potent):
1. TTGTCCATCCTTAACAATTAAC  -1.71
2. TTTTTGACTGTCCAGGCCCTGG  -1.19
3. AAACCTTTTTTGACTGTCCAGG  -1.14
4. TACATTTCAGTCCACAATGTGA  -1.04
5. TAACAATTAACATGCAGGCCGT  -0.862
6. TTAACAATTAACATGCAGGCCG  -0.341
7. ATCTGTGTTACATGAGTCCGGA  -0.285
8. TCTCTTTGGGACATAACCCTGG  -0.176
9. TATTTGAAGGGTGTGCAGCGGT  -0.17
10. TGGATTCACAACATTTGTCTGT  -0.069
11. TTGGGTTTATCAATCTTGGTAC  0.104
12. TTGTGTTTGATCTTCTTGGTCA  0.398

Target: WFIKKN1
Experiment: as above
Settings: shRNA

In order of falling sensor-assay potency score (higher = more potent):
1. TCTCTCGCTGGTGACTCTGCTT  -0.761
2. TTGACGCGCTTCTCGCTGGCGG  -0.83
3. TTGTAGAGCACCAGCTGCCCGA  -1.47
4. TCGCTGGTGACTCTGCTTCTCC  -1.48
